From PubChem BioAssay AID463173 (ICCB-Longwood Screening Facility, Harvard Medical School, 2010)
The campaign covered roughly 52,000 compounds. About 4,300 (8.3%) were called active. Cut-off read from the data, not from the text of the source: active = survival mostly below about 52% (no sharp cut-off); inactive = mostly above about 56%. This excerpt belongs to a sample that is enriched for actives.

tested on: DeltatarO mutant; test: S. aureus survival, RN4220 and DeltatarO strains – OD600, teichoic acid synthesis inhibitors, primary screen (AID 463173); details: S. aureus RN4220 wild type/DeltatarO growth, OD600, 18 h, stronger effect = lower value, screened at 18.75 µg/mL (by protocol)

SMILES	survival
CCN(c1ccccc1)c1nnc(NC(=O)Nc2ccc(C)cc2)s1	89% (inactive)
COc1ccc(NC(=O)CN2C(=O)CCc3cc(S(=O)(=O)N4CCOCC4)ccc32)c(OC)c1	80% (inactive)
COc1ccc(-c2nc3n(n2)C(c2ccccc2F)C(C(=O)Nc2cccnc2)=C(C)N3)cc1OC (stereo not drawn)	81% (inactive)
CC(=O)c1ccc(NC(=O)Cn2c(=O)c3cccn3c3ccccc32)cc1	42% (active)
COc1ccc(CN(C(=O)Cc2coc3ccc(C)cc23)C2CCS(=O)(=O)C2)cc1 (stereo not drawn)	67% (inactive)
COc1ccc(-c2cc(-c3ccccc3)nc(SCC(=O)Nc3ccccc3C)c2C#N)cc1	56% (active)
Cc1ccc(-c2nc(S(=O)(=O)c3ccccc3)c(SCC(=O)NC3CCCCC3)o2)cc1	43% (active)
COc1cc(NC(=O)CN2C(=O)C(c3ccc(C)cc3)=NC23CCCCCC3)cc(OC)c1	83% (inactive)
CCC(Oc1ccc(F)cc1)C(=O)Nc1nc(-c2ccc(F)cc2)ns1 (stereo not drawn)	-2% (active)
CCc1ccc(CNC(=O)C2CCN(C(=O)N3CC(CC)Oc4ccc(C)cc43)CC2)cc1 (stereo not drawn)	55% (inactive)
Cc1cc(S(=O)(=O)Nc2cc3c(cc2N2CCOCC2)n(C)c(=O)c(=O)n3C)ccc1F	72% (inactive)
COc1ccc(CN(Cc2ccco2)C(=O)COc2ccccc2Cl)cc1	51% (inactive)
CNC(=O)C1CCC(Cn2c(=O)c3sccc3n(CC(=O)Nc3cc(F)ccc3F)c2=O)CC1 (stereo not drawn)	79% (inactive)
CCOC(=O)/C(C#N)=C\c1ccc(-c2cccc(C(F)(F)F)c2)o1	84% (inactive)
CCOC(=O)C1CCC(CN(Cc2c(Cl)cccc2Cl)S(=O)(=O)c2ccc(Cl)cc2)CC1 (stereo not drawn)	81% (inactive)
O=C(CSc1nnc(-c2ccccc2F)o1)N1CCc2ccccc21	100% (inactive)
CC(=O)c1ccc(NS(=O)(=O)c2ccc3[nH]c4c(c3c2)CCCC4)cc1	83% (inactive)
Cc1cccc(NC(=O)C2CCN(S(=O)(=O)c3cccc4nsnc34)CC2)c1C	88% (inactive)
COc1cc(C(=O)N(Cc2ccc(N(C)C)cc2)CC2CCCO2)cc(OC)c1OC (stereo not drawn)	47% (active)
Cc1c(C(=O)Nc2ccccc2Cl)sc2ncnc(N(C)C3CCCCC3)c12	92% (inactive)
Cc1ccc2oc(-c3ccc(C)c(NC(=O)C(C)(C)Oc4ccc(Cl)cc4)c3)nc2c1	13% (active)
CC(C)COc1ccc(C(=O)N2CCC(c3nc4ccccc4s3)CC2)cc1	17% (active)

SMILES	survival
O=C(O)c1ccc2oc(=O)n(Cc3ccccc3)c2c1	94% (inactive)
COCCN(CCOC)c1ncnc2c1c(-c1ccccc1)cn2-c1ccc(C)c(Cl)c1	67% (inactive)
Cc1cc(C)c(S(=O)(=O)N2CCC(N3CCN(Cc4ccccc4)C(=O)C3=O)CC2)c(C)c1	68% (inactive)
Cc1cccc(-n2cc(-c3ccccc3)c3c(NC4CCCC4)ncnc32)c1	98% (inactive)
O=C(c1cccs1)N(Cc1cccnc1)c1nc2c(Cl)cccc2s1	82% (inactive)
CCCOc1ccc(C2C(=O)N(C3CCC(C)CC3)CC(=O)N2CCC2=CCCCC2)cc1OC (stereo not drawn)	80% (inactive)
COCCNC(=O)C1CCN(C(=O)c2cc3sccc3n2Cc2ccc(Cl)cc2)CC1	110% (inactive)
Cn1nnnc1SCCCNCc1ccc(-c2ccc(Br)cc2)o1	32% (active)
CCCCOc1ccc(C2c3c(oc4ccccc4c3=O)C(=O)N2c2nc(C)c(C(=O)OCC)s2)cc1OC (stereo not drawn)	55% (inactive)
CC(=O)Nc1nonc1-c1nnc(SCc2ccccc2Cl)n1C	42% (active)
COc1cc(NC(=O)Cn2cnc3sc(C)c(S(=O)(=O)N4CCC(C)CC4)c3c2=O)cc(OC)c1OC	111% (inactive)
COc1ccc(NC(=O)c2ccco2)cc1NC(=O)COc1ccc(C)cc1C	56% (inactive)
CC(C)C12CN3CC(C(C)C)(CN(C1)C3c1ccc(OCc3ccccc3)cc1)C2=O (stereo not drawn)	85% (inactive)
COC(=O)c1ccccc1NC(=O)c1ccc(COc2ccccc2Cl)o1	63% (inactive)
Cc1cccc(NC(=O)CSc2ncc3c(n2)-c2ccccc2N(Cc2ccc(F)cc2)S3(=O)=O)c1C	68% (inactive)
COc1ccccc1NC(=O)CN1C(=O)C(C)(C)c2ccccc21	85% (inactive)
CCOc1cccc2cc(-c3cn4c(n3)sc3cc(C)ccc34)c(=O)oc12	-4% (active)
COc1ccc(CCNC(=O)Cn2ncc3c(=O)oc4ccccc4c32)c(OC)c1	89% (inactive)
O=C(Nc1ccccc1C(=O)OCc1cc(=O)n2c3c(sc2n1)CCCC3)c1cccc(Cl)c1	69% (inactive)
COc1ccc(C)cc1-n1c(-c2ccc(Cl)cc2)cc2c1CC(C)(C)CC2=O	86% (inactive)
CC1CCN(C(=O)CSc2n[nH]c(-c3ccc(F)cc3)n2)CC1	92% (inactive)
Cc1oc(CSCCSCc2cc(C(=O)O)c(C)o2)cc1C(=O)O	94% (inactive)

SMILES	survival
CC(C)CC(=O)Nc1cccc(-c2nc3ccccc3[nH]2)c1	68% (inactive)
CCOc1ccc(NC(=O)Cn2ccn3nc(-c4ccc(OC)c(OC)c4)cc3c2=O)cc1	102% (inactive)
Cn1c(Oc2cccc(Cl)c2)nc2c1c(=O)n(Cc1ccccc1Cl)c(=O)n2C	66% (inactive)
CCCNC(=O)c1ccc(Cn2c(SCC(N)=O)nc3ccccc3c2=O)cc1	91% (inactive)
Cc1c(C(=O)Nc2ccc(F)c(C(F)(F)F)c2)sc2nc(-c3ccccc3)cn12	105% (inactive)
Cc1c(C(=O)O)oc2c1-c1nn(Cc3ccccc3Cl)cc1CC2	80% (inactive)
CNC(=O)c1c(NC(=O)c2cc(=O)c3ccccc3o2)sc2c1CCC2	94% (inactive)
CCCC(=O)C1=C(c2cccc(OC)c2)N(C(=O)CCC)n2c(C)nnc2S1	85% (inactive)
Cc1cccc(/C=N/NC(=O)c2ccccn2)c1O	5% (active)
Cc1ccc(NC(=O)Cn2cc(S(=O)(=O)c3ccccc3)c(=O)c3cc4c(cc32)OCO4)cc1	97% (inactive)
Cc1ccc(-c2nc3ccccc3n3c(-c4ccccc4)c4c(=O)n(C)c(=O)n(C)c4c23)cc1	97% (inactive)
Cc1cccc(-c2nc(SCC(=O)Nc3ccc4c(c3)OCO4)c(-c3ccccc3)[nH]2)c1	40% (active)
CCN(C(=O)c1cc2c(Cl)nc3ccccc3c2s1)c1cccc(Cl)c1	60% (inactive)
CC(C)c1ccc(CN(Cc2ccco2)c2cnc(S(C)(=O)=O)nc2C(=O)Nc2ccc(F)cc2)cc1	49% (inactive)
Cc1ccc(N2C(=O)CSC23C(=O)N(CC(=O)NCCc2ccccc2)c2ccccc23)cc1C (stereo not drawn)	95% (inactive)
CCOc1ccc2cc(-c3nnc(Nc4ccc(C)cc4)s3)c(=O)oc2c1	80% (inactive)
COc1ccc(-n2nc(C(=O)Nc3ccc(C)cn3)c3c4ccccc4n(C)c3c2=O)cc1Cl	98% (inactive)
CC(=O)Nc1ccccc1N1CCCCC1	100% (inactive)
CCC(=O)N1CCc2cc(S(=O)(=O)NC(CC(C)C)C(=O)Nc3ccc(CC)cc3)ccc21 (stereo not drawn)	60% (active)
CCCCn1c(=NC(=O)c2c(-c3c(F)cccc3Cl)noc2C)c(C(=O)OCC)cc2c(=O)n3ccccc3nc21	170% (inactive)
COc1ccccc1N1CCN(C(=O)c2oc3ccccc3c2NC(=O)C(C)Oc2ccccc2)CC1 (stereo not drawn)	69% (inactive)
CSc1cccc(Nc2cc(C(=O)NCCCN(Cc3ccccc3)C(C)C)c3ccccc3n2)c1	88% (inactive)

SMILES	survival
O=C(NC1CCCCC1)c1ccc2c(c1)sc1nc(-c3ccc(F)cc3)cn12	62% (inactive)
Cc1cccc(N2CCN(C(=O)CN3C(=O)COc4ccc(S(=O)(=O)N5CCCC5)cc43)CC2C)c1 (stereo not drawn)	77% (inactive)
Cc1ccc2c(c1)N(CC(=O)OCC(=O)NCc1ccccc1)C(=O)CO2	81% (inactive)
Cc1cccc(Cn2cccc2CNS(=O)(=O)c2ccc(Br)cc2)c1	76% (inactive)
CN1C(C(=O)Nc2ccc(OC(F)(F)F)cc2)=CC(c2ccc3c(c2)OCO3)=NS1(=O)=O	80% (inactive)
COc1cc(-c2nc(Cn3nnc(C(=O)Nc4ccccc4C)c3C)c(C)o2)cc(OC)c1OC	58% (inactive)
Cc1cccc2c1N(Cc1ccccc1OCCC(C)C)C(=O)C2=O	2% (active)
COc1ccc(N2CCN(c3nc4ccc(C)cc4n4nnnc34)CC2)cc1	-5% (active)
CCOc1ccc(NC(=O)c2oc3ccccc3c2NC(=O)c2cc(C)cc(C)c2)cc1	82% (inactive)
CCCC(=O)N1CC(=O)Nc2ccc(Cl)cc2C1c1ccc(F)cc1 (stereo not drawn)	50% (inactive)
CCS(=O)(=O)N1CCc2cc(C(=O)N3CCN(c4ccc(OC)cc4)CC3)ccc21	40% (active)
CCN(C(=O)c1cc2c(s1)-c1ccccc1OC2)c1cc(Cl)ccc1OC	15% (active)
CCOC(=O)C1CCN(C(=O)c2ccc(C)c(NC(=O)c3nsc4ccccc34)c2)CC1	88% (inactive)
Cc1ccc(NS(=O)(=O)c2ccc3[nH]c4c(c3c2)CCCCCC4)cc1C	-1% (active)
O=C(CSc1nnc(-c2ccc(F)cc2)o1)N1CCCc2ccccc21	72% (inactive)
CCc1ccc(C(=O)c2cn(CC(=O)Nc3ccc4c(c3)OCCO4)c3ccc(CC)cc3c2=O)cc1	72% (inactive)
O=C(CSc1nc2c([nH]c3ccccc32)c(=O)n1-c1cccc(Cl)c1)c1ccccc1	47% (active)
Cc1ccc(CNC(=O)c2ccccc2NC(=O)c2nsc3ccccc23)cc1	60% (inactive)
CSc1cccc(-n2nnc(-c3nsc(NC(=O)c4cccs4)n3)c2C)c1	73% (inactive)
O=C(CS(=O)(=O)c1nc(-c2ccc(Cl)cc2)cn1-c1ccccc1)Nc1cccc(Cl)c1	68% (inactive)
COc1cccc(CNC(=O)c2cc3c(s2)-c2c(C)cccc2OC3)c1	68% (inactive)
CC(C)Oc1ccc(CNS(=O)(=O)c2ccc3c(c2)C(C)(C)C(=O)N3C)cc1	84% (inactive)
